From PubChem BioAssay (NCATS)
Values joined by “and” are separate entries in the source; they are usually repeats but may differ in a detail not shown here. Identical values can stand only once. Active and inactive are the calls of the source. The call rests on the fitted dose curve; in most records, active means well fitted activation curve with a large enough effect; inconclusive means small, poorly fitted or top-dose-only effect; inactive means no such curve, though single readings can be large or run the other way.

Biological target: Cytochrome P450 3A4 (Homo sapiens) (UniProt P08684)
Sequence (P08684 whole entry, looked up): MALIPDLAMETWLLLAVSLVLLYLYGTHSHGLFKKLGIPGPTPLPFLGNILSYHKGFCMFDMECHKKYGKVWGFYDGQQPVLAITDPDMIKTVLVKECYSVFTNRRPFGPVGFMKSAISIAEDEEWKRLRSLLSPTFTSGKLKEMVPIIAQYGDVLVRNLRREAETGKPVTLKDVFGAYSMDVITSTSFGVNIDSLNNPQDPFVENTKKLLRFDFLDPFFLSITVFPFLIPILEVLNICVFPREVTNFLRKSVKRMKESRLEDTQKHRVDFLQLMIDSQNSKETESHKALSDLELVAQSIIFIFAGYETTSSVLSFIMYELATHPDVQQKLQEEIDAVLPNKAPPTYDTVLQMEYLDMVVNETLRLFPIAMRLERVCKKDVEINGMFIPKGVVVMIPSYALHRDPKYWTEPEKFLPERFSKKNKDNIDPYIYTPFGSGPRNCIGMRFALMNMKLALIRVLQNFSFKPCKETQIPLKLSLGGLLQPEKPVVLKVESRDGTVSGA
Experiment: qHTS Assay for Activators of Cytochrome P450 3A4 (AID 885); further: nearly all actives have a fitted effect of over 65% in size
Conditions: recombinant CYP3A4, Luciferin-PPXE luminescence, 60 min; series mostly up to 57.1 µM; activity change, positive = activation: at the top concentration
Outline: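 Using 20nM recombinant human CYP3A4 in potassium phosphate (200mM), substrate Luciferin-PPXE at 25uM, luminescent luciferin detection followed a 60-min RT NADPH reaction; data scaled to 57 uM ketoconazole.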

Activity change, positive = activation, inactive:
COc1ccc(O[C@H]2C=C[C@@H](c3ccccc3)O[C@@H]2CON=C(C)C)cc1 -40.2% [at 11.4 µM]
COC(=O)C/C=C\[C@@H](C)[C@@H](/C=N\OC[C@@H](C)[C@H](OCc1ccccc1)C(C)C)OC -33% [at 11.4 µM]
CO[C@@H]1/C=C\CC(=O)N[C@@H](C)C(=O)OC[C@@H](OC)[C@H](C)/C=C\CC(=O)OC[C@H]1C -36.7% [at 11.4 µM]
CC(C)=NO[C@@H](C)c1cc(-c2c(C)cc(C)cc2C)no1 -45% [at 11.4 µM]
COC(=O)[C@@H]1C[C@@]2(O)[C@H](O)[C@H](O)[C@H](O)C[C@H]2N1Cc1ccc(N2CCN(C)CC2)cc1 -46%
CC(=O)OC[C@@H]1O[C@H](C/C=N\O[C@@H](C)c2cn([C@H](CO)Cc3ccccc3)nn2)C=C[C@@H]1OC(C)=O -51.6% [at 11.4 µM] and -34% [at 11.4 µM]
FC(F)(F)c1ccc(CN2C[C@@H]3C(c4ccccc4)C4(c5ccccc5)CC3(C4)[C@H]2c2ccccc2)cc1 (stereo not given in full) -53.9%
COC(=O)c1ccc(C23CC4(C2)[C@H](CN(C)[C@@H]4c2ccccc2)C3c2ccc(Cl)nc2)cc1 (stereo not given in full) -50%
CO[C@@H]1COC(=O)[C@@H](CCSC)NC(=O)C/C=C\[C@@H](C)COC(=O)CCC[C@H]1C -30.5% [at 11.4 µM]
CC(C)(C)N1C(=O)[C@H]2[C@H]3[C@H](O)[C@H](O)C/C(=N/OC[C@@H](O)COCc4ccco4)[C@H]3CC[C@@H]2C1=O -30.9% [at 11.4 µM]
N#Cc1ccc(C23CC4(C2)[C@H](CN(CC2CCCCC2)[C@@H]4c2ccccc2)C3c2ccc(Cl)nc2)cc1 (stereo not given in full) -51%
CCC1=C2CC[C@H]3C(=O)NC(=O)[C@H]3[C@H]2[C@@]2(Cc3ccccc3)C(=NCC(=O)OC)OC(=O)N2C1=O -56.7%
Cc1nc(NC2CCCCC2)c2nc(-c3ccccc3)n(CCCN3CCOCC3)c2n1 -51.2%
COc1ccc(COC(=O)N/N=C2/C[C@@H](O)[C@@H](O)[C@@H]3[C@@H]4C(=O)N([C@@H](C)c5ccccc5)C(=O)[C@H]4CC[C@H]23)cc1 -54.4% [at 11.4 µM]
CC(C)=CCC/C(C)=C/CO/N=C1/C[C@@H](O)[C@@H](O)[C@@H]2[C@@H]3C(=O)N(C[C@@H]4CCCO4)C(=O)[C@H]3CC[C@H]12 -35.7% [at 11.4 µM]
COC(=O)[C@@H]1C[C@H]2CC[C@H](O)C[C@H]2N1Cc1ccc(C(F)(F)F)cc1 -52.4%
COC(=O)N1C2(C=CC1(C)C(=O)NCc1ccc(N(C)C)cc1)CCCCC2 (stereo not given) -54.6%
COC(=O)c1cccc(C#CC(NP(=O)(c2ccccc2)c2ccccc2)c2ccccc2)c1 (stereo not given) -41.1%
FC(F)(F)c1ccc(C2[C@H]3CN(Cc4ccc(-c5ccccc5)cc4)[C@H](c4ccccc4)C34CC2(c2cccnc2)C4)cc1 (stereo not given in full) -54.4%
CN1C[C@@H]2C(c3ccc(Cl)nc3)C3(c4ccc(C#N)cc4)CC2(C3)[C@H]1c1ccccc1 (stereo not given in full) -44.9%
CCC1=C2CC[C@H]3C(=O)NC(=O)[C@H]3[C@H]2[C@@]2(C)C(=O)N(CC3CC3)C(=O)N2C1=O -36.8%
CC(C)=CCC/C(C)=C/CO/N=C1/C[C@@H](O)[C@@H](O)[C@@H]2[C@H]3C(=O)N(c4ccc(F)cc4F)C(=O)[C@@H]3CC[C@@H]12 -30.2% [at 11.4 µM]
CC(=O)OC[C@@H]1O[C@H](CCO/N=C(\C)CCN2CCc3nc(-c4ccccc4)c(-c4ccccc4)cc3C2)C=C[C@@H]1OC(C)=O -47.2% [at 11.4 µM]
CO[C@@H]1/C=C\CC(=O)N[C@@H](C)C(=O)OC[C@@H](OC)[C@H](C)CCCC(=O)OC[C@H]1C -57.1% [at 11.4 µM]
COC(=O)NC(/C(C(=O)OC)=C(\C)NCc1ccccc1)c1ccccc1 (stereo not given) -30.2% [at 11.4 µM]
O=C1[C@@H]2[C@H]3[C@H](O)[C@H](O)C/C(=N/OCc4ccccc4)[C@H]3CC[C@H]2C(=O)N1c1ccc(F)cc1F -34.3% [at 11.4 µM]
C[C@H](O/N=C1/[C@H]2O[C@@H]2[C@@H](O)[C@H]2[C@H]1CCn1c(=O)n(-c3ccccc3)c(=O)n12)c1cn([C@H](CO)Cc2ccccc2)nn1 -48.5% [at 11.4 µM] and -48.2% [at 11.4 µM]
COC(=O)[C@@H]1CC[C@H](C)[C@@H](c2ccc(C)cc2)N1C(=O)c1ccc(/C=N\O[C@@H](C)c2cn([C@H]3COC[C@H]3O)nn2)cc1 -43.4% [at 11.4 µM]
COC(=O)[C@@H]1C[C@@]2(O)[C@@H](O)[C@@H](O)[C@@H](O)C[C@H]2N1CC1CCCCC1 -36.1%
CCC1=C2CC[C@H]3C(=O)N(CC)C(=O)[C@H]3[C@H]2[C@@]2(C)C(=NCC(=O)OC)OC(=O)N2C1=O -56.3%
N#Cc1ccc(C23CC4(C2)[C@H](CN(Cc2ccc(C(F)(F)F)cc2)[C@@H]4c2ccccc2)C3c2ccccc2)cc1 (stereo not given in full) -57.8%
COC(=O)[C@@H]1C[C@@]2(O)[C@H](O)[C@H](O)[C@H](O)C[C@H]2N1CC(c1ccccc1)c1ccccc1 -52.9%
CC(=O)OC[C@@H]1O[C@H](CCO/N=C(\C)CCN2CCCc3nc(C)c(C)cc32)C=C[C@@H]1OC(C)=O -42.6% [at 11.4 µM]
CC(C)=CCC/C(C)=C/CO/N=C1/C[C@@H](O)[C@@H](O)[C@@H]2[C@@H]3C(=O)N(C4CCCCC4)C(=O)[C@H]3CC[C@H]12 -36.4% [at 11.4 µM]
c1ccc(C2[C@H]3CN(CC4CCCCC4)[C@H](c4ccccc4)C34CC2(c2ccccc2)C4)cc1 (stereo not given in full) -41.7%
COC(=O)NC(/C(C(=O)OC)=C(\C)NCc1ccccc1)c1cccs1 (stereo not given) -35.9% [at 11.4 µM]
CCc1cc2c(nc1CC)CCN(CC/C(C)=N/OC[C@H]1O[C@H](c3ccccc3)C=C[C@@H]1Oc1ccc(OC)cc1)C2 -51.8% [at 11.4 µM]
O=C1CCCC=C1[C@@H](O)COCc1ccccc1 -31.3% [at 11.4 µM]
c1ccc(-c2ccc(CN3C[C@@H]4C(c5ccccc5)C5(c6cccnc6)CC4(C5)[C@H]3c3ccccc3)cc2)cc1 (stereo not given in full) -59%
COC(=O)c1ccc(CN2[C@@H]3C[C@@H](O)CC[C@@H]3C[C@H]2C(=O)OC)cc1 -59.2%
